In PubChem BioAssay (NCI):
Compounds without any hit were thinned out: in the full panel of roughly 83,000, 20% have a hit.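 Cells were grown in 96-well plates and exposed to the test compound at a single concentration for 48 hours; results are reported as percent growth, with values below 10 considered active.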 A number with no mark means an inactive call. Activity calls are given as the source filed them.

Assays:
Assay in all cases: NCI-60 one-dose screen, 48 h (100 = growth as untreated, 0 = no growth, -100 = all killed)
Conditions in all cases: 10 µM unless noted
HCT-15 colon = system: HCT-15 colon
HT29 colon = system: HT29 colon
SNB-75 CNS = system: SNB-75 CNS
SNB-19 CNS = system: SNB-19 CNS
U251 CNS = system: U251 CNS
PC-3 prostate = system: PC-3 prostate
SK-MEL-5 melanoma = system: SK-MEL-5 melanoma
UACC-62 melanoma = system: UACC-62 melanoma
LOX IMVI melanoma = system: LOX IMVI melanoma
SK-MEL-28 melanoma = system: SK-MEL-28 melanoma
SK-MEL-2 melanoma = system: SK-MEL-2 melanoma
EKVX NSCLC = system: EKVX NSCLC
SN12C renal = system: SN12C renal
UO-31 renal = system: UO-31 renal
TK-10 renal = system: TK-10 renal
ACHN renal = system: ACHN renal
CAKI-1 renal = system: CAKI-1 renal
A498 renal = system: A498 renal
CCRF-CEM leukemia = system: CCRF-CEM leukemia
MOLT-4 leukemia = system: MOLT-4 leukemia

Row | Structure (SMILES) | growth (HCT-15 colon) | growth (HT29 colon) [%] | growth (SNB-75 CNS) | growth (SNB-19 CNS) | growth (U251 CNS) | growth (PC-3 prostate) [%] | growth (SK-MEL-5 melanoma) | growth (UACC-62 melanoma) [%] | growth (LOX IMVI melanoma) | growth (SK-MEL-28 melanoma) [%] | growth (SK-MEL-2 melanoma) [%] | growth (EKVX NSCLC) | growth (SN12C renal) | growth (UO-31 renal) | growth (TK-10 renal) | growth (ACHN renal) | growth (CAKI-1 renal) | growth (A498 renal) | growth (CCRF-CEM leukemia) | growth (MOLT-4 leukemia)
1 | CN1C(=O)C2(C(C#N)=C(c3ccc(Cl)cc3)Nc3c2c(-c2ccccc2)nn3-c2ccccc2)c2ccccc21 (stereo not given) | 87.6% | 85.2 | 69.4% | 87% | 102% | 85.8 | 88.1% | 69.5 | 55.3% | 94.2 | 89.8 | 80.7% | 86.3% | 71.7% | 103% | 89.5% | 71% | 144% | 75.6% | 64.4%
2 | FC(F)(F)c1cc2c(Cl)ncnc2n1CCN1CCOCC1 | 2.39% (active) | 81.2 | 53.5% | 43.4% | 78.5% | 88.2 | 88.2% | 64.7 | -12.7% (active) | 74.1 | 47.7 | 92.8% | 75.6% | -92.7% (active) | 102% | -45.4% (active) | 75% | 116% | 36.6% | 20.2%
3 | CC1=C(C)C(=O)C(N2CCSCC2)=CC1=O | 104% | 103 | 80.8% | 87.2% | 96.9% | 89.7 | 96.7% | 93.3 | 83.8% | 107 | 94.6 | 92.6% | 100% | 76.2% | 130% | 96.6% | 93.2% | 98.2% | 81% | 86.3%
4 | CC(Nc1ncnc2ccc(-c3ccc4oc(N)nc4c3)cc12)c1ccccc1 (stereo not given) | 5.13% (active) | 29.5 | -82.8% (active) | 20.3% | -22.8% (active) | 34.4 | -75.3% (active) | 11.9 | -97.7% (active) | 17.4 | 34.6 | 5.01% (active) | -17.7% (active) | -76.4% (active) | -41.4% (active) | -64.2% (active) | -40.6% (active) | 49.8% | 2.38% (active) | -39.9% (active)
5 | COc1ccc(-c2cc(C)nc3[nH]c(=O)sc23)cc1 | 88.1% | 93.3 | -4.05% (active) | 53.6% | 9.93% (active) | 81.3 | 80.4% | 60.9 | 45.9% | 89.8 | 100 | 89.5% | 43.2% | 3.27% (active) | 17.1% | 31.9% | 40.5% | 6.1% (active) | 81.5% | 86.8%
6 | Cc1ccc(-c2cc(C(=O)N=Nc3c(O)[nH]c4ccc(F)cc34)c3ccccc3n2)cc1 | 7.85% (active) | 36.3 | 56.7% | 41.9% | -30.9% (active) | 77.6 | 59.2% | 59.9 | 1.93% (active) | 14.5 | 107 | 29.8% | 18.1% | 77.5% | 106% | 42.8% | 62.9% | 187% | 92.4% | 65.3%
7 | COc1ccc(-c2cc(-c3cc(OC)c(OC)c(OC)c3)[nH]c(=O)c2C#N)cc1 | 81% | 103 | -22.4% (active) | 8.18% (active) | 42.2% | 70.9 | 64.9% | 59.3 | 40.2% | 51.9 | 97.8 | 65.6% | 8.1% (active) | -24.9% (active) | 40.8% | -25.4% (active) | 47% | -2.4% (active) | 76.7% | 80.1%
